Results reported in PubChem BioAssay AID2540 (Sanford-Burnham Center for Chemical Genomics, 2010).
Screen size: about 330,000 compounds; about 4,100 (1.2%) were called active. Rule as the data show it: active = inhibition above about 50%; inactive = the rest. The sample as a whole holds a higher share of actives than the screen did.

target: Sentrin-specific protease 8 (Homo sapiens) (UniProt Q96LD8); assay: blockers of human SENP8 peptidase activity – biochemical, luminescence, primary screen (AID 2540); conditions: purified SENP8, Z-RLRGG-aminoluciferin cleavage, at 10 µM, stronger effect = higher value
Sequence (Q96LD8 whole entry, looked up): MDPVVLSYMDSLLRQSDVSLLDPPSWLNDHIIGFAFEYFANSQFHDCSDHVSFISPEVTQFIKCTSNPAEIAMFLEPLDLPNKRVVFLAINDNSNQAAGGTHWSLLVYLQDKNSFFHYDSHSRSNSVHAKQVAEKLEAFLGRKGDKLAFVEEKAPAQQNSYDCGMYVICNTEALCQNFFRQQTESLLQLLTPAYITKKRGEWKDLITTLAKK

Row | Compound | inhibition
1 | COc1cc(C2C(C(=O)c3cccs3)=C(O)C(=O)N2CCN2CCOCC2)ccc1OCCC(C)C (stereo not given) | -3.6% (inactive)
2 | COC(=O)c1c(NC(=O)c2ccccc2F)sc2c1C(C(=O)OC)CC2 (stereo not given) | -3.54% (inactive)
3 | COc1ccc(CCNc2cc(N3CCN(C(=O)c4ccccc4OC)CC3)ccc2[N+](=O)[O-])cc1OC | -3.35% (inactive)
4 | Cc1ccn2cc(C(=O)NC3CCN(Cc4ccccc4)CC3)nc2c1 | 3.06% (inactive)
5 | O=C(OC1CCOC1=O)c1cccc(S(=O)(=O)Nc2ccc(F)cc2)c1 (stereo not given) | 2.88% (inactive)
6 | COCC(C)n1c(C)cc(C(=O)COc2ccc(C)nc2[N+](=O)[O-])c1C (stereo not given) | 4.55% (inactive)
7 | CCCn1c(C)cc(/C=C(\C#N)C(=O)OCC(=O)Nc2cc(OC)c(OC)c(OC)c2)c1C | 1.35% (inactive)
8 | O=C(N/N=C/c1ccc([N+](=O)[O-])cc1)C(=O)N1CCCC1 | -9.06% (inactive)
9 | CCOC(=O)c1ccc(Nc2cc3ccccc3c(=O)[nH]2)cc1 | 64.2% (active)
10 | O=C(NN=Cc1ccc(N2CCOCC2)cc1)c1cc2ccccc2cc1O | -1.63% (inactive)
11 | CC(=O)N1CC2(C)CN(C(C)=O)CC(C)(C1)C2=O | 1.73% (inactive)
12 | N=c1oc2ccccc2cc1C(=O)N/N=C/c1ccccc1 | 86.5% (active)
13 | O=C(N/N=C/c1sc(N2CCCCC2)nc1-c1cccs1)c1cccnc1 | -8.56% (inactive)
14 | COc1ccc(NC(=O)CN(C)C(=O)Cc2coc3cc(C)c(C)cc23)cc1 | -3.13% (inactive)
15 | CCCCCc1ccc(-c2cn(Cc3ccc4ccccc4c3)nn2)cc1 | -9.63% (inactive)
16 | COc1cc(/C=N/N=C(\N)c2nonc2N)cc(OC)c1OC | -1.1% (inactive)
17 | O=C(c1ccccc1)C(Cn1cncn1)C(Sc1ccccc1)c1ccccc1 (stereo not given) | -0.476% (inactive)
18 | O=C(COC(=O)c1ccc(S(=O)(=O)Nc2ccccc2)cc1)NCC1CCCO1 (stereo not given) | -2.95% (inactive)
19 | CCN(CC)C(=O)CSc1ncnc2c1cnn2-c1ccccc1 | 2.66% (inactive)
20 | O=C(O)c1ccccc1OCc1ccccc1Cl | 1.22% (inactive)
21 | CCOc1ccc(C(O)Cc2nc3ccccc3n2C)cc1 (stereo not given) | 1.07% (inactive)
22 | O=C(Nc1ccc(N2CCOCC2)cc1)c1cccc(S(=O)(=O)N2CCOCC2)c1 | -6.21% (inactive)

Row | Compound | inhibition
23 | CC(C)[C@H](NC(=O)N1c2ccccc2NC(=O)[C@@H]1C(C)C)C(=O)N[C@H](C(=O)O)c1ccccc1 | -11.1% (inactive)
24 | c1csc(-c2nc(-c3ccncc3)no2)c1 | 57.3% (active)
25 | COc1ccc(C(=O)Nc2ccccc2C(=O)N2CCN(c3ccccc3)CC2)cc1 | 0.756% (inactive)
26 | COc1ccccc1OCc1nc2ccccc2s1 | 94.1% (active)
27 | O=C(Nc1ccccc1C(=O)NCC1CCCO1)c1ccccc1F (stereo not given) | -12.9% (inactive)
28 | O=C(N/N=C/c1ccc(OC(=O)c2ccccc2Cl)cc1)c1ccc(O)cc1 | 1.64% (inactive)
29 | O=CN1CCN(C(=O)c2ccc(Br)o2)CC1 | 0.91% (inactive)
30 | CC(C)(CSc1nncn1/N=C/c1ccco1)NS(=O)(=O)c1ccc(Cl)cc1 | -9.04% (inactive)
31 | O=C(CNS(=O)(=O)c1ccc(Br)s1)NCc1ccc2c(c1)OCO2 | -11.1% (inactive)
32 | CN(CCO)c1ccc(/C=N/Nc2nncc3ccccc23)cc1 | 94.9% (active)
33 | CC(=O)Nc1cccc(C(=O)OCC(=O)c2ccc3c(c2)OCO3)c1 | 67.1% (active)
34 | CC(=O)Nc1cccc(-c2csc(Nc3cccc(C)n3)n2)c1 | 90.4% (active)
35 | O=C(COC(=O)c1ncc(Cl)c(Cl)c1Cl)NC1CCS(=O)(=O)C1 (stereo not given) | -7.58% (inactive)
36 | Cc1nn(C)cc1N1C(=O)c2cccc3c(N)ccc(c23)C1=O | 0.391% (inactive)
37 | COc1cccc(C(=O)Nc2nc3ccc(S(C)(=O)=O)cc3s2)c1 | 82.5% (active)
38 | COc1ccc(/C=N/OCC(=O)N(Cc2ccccc2)c2ccccc2C(=O)O)cc1 | -0.249% (inactive)
39 | CCCCn1c(N)c(N(CC(C)C)C(=O)CN(C)S(=O)(=O)c2ccc(F)cc2)c(=O)[nH]c1=O | 2.26% (inactive)
40 | CC(C)C(=O)Nc1cccc(C(=O)Nc2ccc3c(c2)OCO3)c1 | 1.49% (inactive)
41 | O=C(COC(=O)c1ccccn1)NNC(=O)c1ccc([N+](=O)[O-])cc1 | -16.2% (inactive)
42 | Oc1ccccc1-c1cc(-c2ccc(Cl)cc2)n[nH]1 | 89.8% (active)
43 | O=C(COC(=O)c1ccc(F)cc1)Nc1ccc2c(c1)OCO2 | -15.4% (inactive)
44 | COc1ccc(C(=O)Nc2ccc(F)cc2F)cc1 | 65.2% (active)

Row | Compound | inhibition
45 | COc1cc(C(=O)OC2CCOC2=O)c([N+](=O)[O-])cc1OC (stereo not given) | -2.98% (inactive)
46 | O=C1N/C(=C/c2cccs2)C(=O)N1Cc1ccc(F)cc1 | -10% (inactive)
47 | Fc1cccc(Cl)c1COc1ccc(-c2nnco2)cc1 | -0.803% (inactive)
48 | Cn1cccc1C(=O)OCC(=O)c1ccc(Br)s1 | 75.8% (active)
49 | CCOC(=O)c1cccnc1NC(=O)c1ccncc1 | -5.42% (inactive)
50 | Cc1ccc(C)c(NC(=O)CN(C)C(=O)c2ccc3ncsc3c2)c1 | -13.6% (inactive)
51 | COc1cccc(C(=O)c2cc3ccc(O)cc3oc2=O)c1 | 96.9% (active)
52 | COc1cc(-c2nnc(Cn3cc(C(F)(F)F)ccc3=O)o2)cc(OC)c1OC | -4.14% (inactive)
53 | CC(=C/c1ccccc1)/C=N/NC(=O)c1cc(C)oc1C | 73.3% (active)
54 | COc1ccccc1C(=O)Nc1ccc(NC(=O)c2ccco2)c(C)c1 | 42.6% (inactive)
55 | Cc1ccc(N(C(=O)c2ccc(S(=O)(=O)N(C)C)cc2)C2C=CS(=O)(=O)C2)cc1 (stereo not given) | -5.23% (inactive)
56 | CCCCCN(C(=O)CCC(=O)OCCOc1ccc(OC)cc1)c1c(N)n(CCCC)c(=O)[nH]c1=O | 6.98% (inactive)
57 | CC(OC(=O)c1ccc(NS(=O)(=O)c2ccc3[nH]c(=O)[nH]c3c2)cc1)C(=O)Nc1cccc(Cl)c1Cl (stereo not given) | -9.53% (inactive)
58 | Cc1cnc(NC(=O)C2CCCC2)s1 | -0.598% (inactive)
59 | Fc1ccc2nc(Nc3nc4c(s3)CCCC4)sc2c1 | 3.05% (inactive)
60 | O=C(CN1C(=O)NC2(CCOc3ccccc32)C1=O)Nc1cccc([N+](=O)[O-])c1 (stereo not given) | 7.44% (inactive)
61 | O=c1[nH]c(CN2CCOCC2)nc2scc(-c3ccccc3)c12 | 1.83% (inactive)
62 | COc1ccccc1NC(=O)C1=C(C)Nc2nc3ccccc3n2C1c1cccs1 (stereo not given) | -5.43% (inactive)
63 | CC(=O)Oc1ccc2c(=O)oc(-c3ccc([N+](=O)[O-])cc3)nc2c1 | 94.9% (active)
64 | C/C(=N\Nc1nncc2ccccc12)c1ccc(Cl)c([N+](=O)[O-])c1 | 5.46% (inactive)
65 | CCCCCc1ccc(-c2ccc(OCC)cc2)nc1 | -5.58% (inactive)
